The list is not random: actives were taken first. Their share in the collection is about 6.5%.
Spn MK inh: S. pneumoniae MK inhibitors, primary screen, biochemical, PK/LDH-coupled NADH absorbance | purified MK, PK/LDH-coupled NADH absorbance 340 nm | inhibition, % at 10 µM | actives 0.48% (n = 65,000) | AID 555, 2006;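 active means ranked among the strongest by inhibition in the single 10 µM screen, a fixed top-ranked set picked for dose follow-up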
DPM-DC inhibit: S. pneumoniae DPM-DC inhibitors, primary screen, biochemical, PK/LDH-coupled NADH fluorescence; AID 556, 2006; purified DPM-DC; calls only at 10 µM; actives 0.49% (n = 65,000);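 active means the 320 compounds with the highest percent inhibition in the single-dose primary screen, excluding strongly autofluorescent ones, cut at about 32% in these data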;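 further: kinetic rate of NADH fluorescence loss reporting ADP formed by the decarboxylase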
Fluor 339 460: intrinsic fluorescence of library compounds, ex339/em460 – biochemical, MLSMR library, data from DPM-DC assay, artefact control, profiling panel; compound autofluorescence, ex339/em460 nm, NADH buffer; active compounds read high; 1 = no-compound wells, NADH background; fluorescence fold increase at 10 µM; AID 709, 2007; actives 5.5% (n = 65,000);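 active means at 10 µM, mean starting fluorescence two-fold or more over control wells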;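 further: signal is the first read of a kinetic run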
PMK inhibit: S. pneumoniae PMK inhibitors, primary screen, biochemical, mevalonate pathway, pilot trial included; inhibition, % at 10 µM; AID 539, 2006; purified PMK, PK/LDH-coupled NADH absorbance 340 nm; actives 0.49% (n = 65,000); phosphomevalonate kinase (Streptococcus pneumoniae D39);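 active means top-ranked compounds by inhibition in the single 10 µM screen, taking a fixed number of the strongest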
A340 absorber: compound light absorbance at 340 nm, profiling panel, artefact control, biochemical, MLSMR library, data from PS, PMK, MK assays. compound absorbance at 340 nm, fold over control. fold change at 10 µM. 65,000 tested, under 10 active;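 active means at 10 µM dose, initial 340 nm absorbance at least 2 fold that of control wells; inactive means change under 2 fold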;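 further: initial absorbance extrapolated from kinetic A340 decline of NADH oxidation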
NADH enzymes: inhibitors of PK/LDH coupling enzymes, profiling panel, artefact control, biochemical, MLSMR library; coupled PK/LDH NADH assays, four targets; IC50, µM (series often up to 10 µM); actives 0.02% (n = 65,000); AID 774, 2007;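 active means single-dose screening hits from any of four coupled enzyme assays that gave an IC50 when retested across doses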;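 further: the DPM-DC format reads NADH fluorescence rather than 340 nm absorbance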
Numbers stand for hits.

For Cc1c(/C(O)=C2/C(=O)C(=O)N(CCCN3CCOCC3)C2c2ccncc2)cnn1-c1ccccc1 (centres undefined) the results were Spn MK inh inactive, DPM-DC inhibit inactive, Fluor 339 460 inactive, PMK inhibit inactive, A340 absorber inactive and NADH enzymes inactive.
`CCOC(=O)c1nn(-c2ccccc2C)c(=O)c(C#N)c1C` gave Spn MK inh inactive, DPM-DC inhibit inactive, Fluor 339 460 inactive, PMK inhibit inactive, A340 absorber inactive and NADH enzymes inactive.
`C=CCNc1ncnc2c1[nH]c1ccccc12` gave Spn MK inh inactive, DPM-DC inhibit inactive, Fluor 339 460 2.5, PMK inhibit inactive, A340 absorber inactive and NADH enzymes inactive.
For Cc1ccc2c(c1)c1ncnc(N3CCC4(CC3)OCCO4)c1n2C the results were Spn MK inh inactive, Fluor 339 460 3.71, PMK inhibit inactive, A340 absorber inactive and NADH enzymes inactive.
`C=CCn1c(COc2ccc(Cl)cc2)nnc1SCC(=O)N1CC(=O)Nc2ccccc21` gave Spn MK inh inactive, DPM-DC inhibit inactive, Fluor 339 460 inactive, PMK inhibit inactive, A340 absorber inactive and NADH enzymes inactive.
Screening C=CCn1c(Cc2cccs2)nnc1SCC(=O)Nc1cc(OC)cc(OC)c1 returned Spn MK inh inactive, DPM-DC inhibit inactive, Fluor 339 460 inactive, PMK inhibit inactive, A340 absorber inactive and NADH enzymes inactive.
For CCn1c2ccccc2c2nnc(SCC(=O)Nc3cc(C)on3)nc21 the results were Spn MK inh inactive, DPM-DC inhibit inactive, Fluor 339 460 inactive, PMK inhibit inactive, A340 absorber inactive and NADH enzymes inactive.
Screening O=C(c1c(F)cccc1F)N(Cc1ccccn1)C1CCCC1 returned Spn MK inh inactive, DPM-DC inhibit inactive, Fluor 339 460 inactive, PMK inhibit inactive, A340 absorber inactive and NADH enzymes inactive.
`Cc1nc2c(c(=O)n1CC1CCCO1)c1nc3ccccc3nc1n2CCC(C)C` (centres undefined) gave Spn MK inh inactive, Fluor 339 460 2.3, PMK inhibit inactive, A340 absorber inactive and NADH enzymes inactive.
For COc1ccc(Cn2c(C)nc3c(c2=O)c2nc4ccccc4nc2n3Cc2ccco2)cc1 the results were Spn MK inh inactive, DPM-DC inhibit inactive, Fluor 339 460 inactive, PMK inhibit inactive, A340 absorber inactive and NADH enzymes inactive.
Screening CN1CCN(C(=O)c2cc3c(ccc4ccccc43)oc2=O)CC1 returned Spn MK inh inactive, Fluor 339 460 3.9, PMK inhibit inactive, A340 absorber inactive and NADH enzymes inactive.
For COC(=O)c1ccc(CSc2nc(C)nc3c2c(=O)n(C)c(=O)n3C)o1 the results were Spn MK inh inactive, DPM-DC inhibit inactive, Fluor 339 460 inactive, PMK inhibit inactive, A340 absorber inactive and NADH enzymes inactive.
CCn1nc(NC(=O)c2ccccn2)c2cc3cccc(C)c3nc21 was read as Spn MK inh inactive, Fluor 339 460 3.35, PMK inhibit inactive, A340 absorber inactive and NADH enzymes inactive.
For COc1ccc(CCNC(=O)Cn2cnc3c(cnn3-c3ccccc3Cl)c2=O)cc1OC the results were Spn MK inh inactive, DPM-DC inhibit inactive, Fluor 339 460 inactive, PMK inhibit inactive, A340 absorber inactive and NADH enzymes inactive.
For Cc1cc2n(n1)C(c1ccc(N(C)C)cc1)Nc1ccccc1-2 (centres undefined) the results were Spn MK inh inactive, Fluor 339 460 3.71, PMK inhibit inactive, A340 absorber inactive and NADH enzymes inactive.
CC1=CC(C)(C)Nc2ccccc21 was read as Spn MK inh inactive, DPM-DC inhibit inactive, Fluor 339 460 2.5, PMK inhibit inactive, A340 absorber inactive and NADH enzymes inactive.
For Cc1cccc(OCc2nc(C#N)c(NCCN(C)C)o2)c1 the results were Spn MK inh inactive, DPM-DC inhibit inactive, Fluor 339 460 inactive, PMK inhibit inactive, A340 absorber inactive and NADH enzymes inactive.
`Fc1ccc2c(Cl)c(-c3nnc(-c4cccs4)o3)sc2c1` gave Spn MK inh inactive, Fluor 339 460 3.6, PMK inhibit inactive, A340 absorber inactive and NADH enzymes inactive.
